Assay [1] is described as follows: qHTS assay to identify small molecule agonists of the RXR signaling pathway - cell viability counter screen (AID 1159529). Also: series mostly up to about 77 µM; nearly all actives have a fitted effect of over 50% in size. In outline: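 CellTiter-Glo luminescence gave viability in the wells also read for beta-lactamase. Cells (RXR-alpha-UAS-bla HEK 293T, 2% charcoal-stripped FBS medium) had 5 hr plating, then 16 hr compound exposure at 37 C; tetraoctyl ammonium bromide served as positive control.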
In general terms: qHTS replaces the single test concentration by a dilution series.

Assay [2] is described as follows: qHTS assay to identify small molecule antagonists of the retinoid acid receptor (RAR) signaling pathway - cell viability counter screen (AID 1159551). Also: nearly all actives have a fitted effect of over 35% in size. In short, it runs like this:
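Retinol-stimulated (1 uM final) C3RL4 cells, compound 6 h, 37 C; readout CellTiter-Glo luminescence (ATP) after 30 min RT incubation.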

The nature of assay [3]: qHTS assay to identify small molecule antagonists of the retinoic acid receptor (RAR) signaling pathway (AID 1159552; also: nearly all actives have a fitted effect of over 50% in size). In short, it runs like this: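 Luminescent RARE reporter read-out in C3RL4 cells: 6 hr co-treatment at 37 C of test compounds with retinol at 1 uM final. Cells plated overnight beforehand; luciferase reagent incubated 30 min at room temperature before reading.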

A short description of assay [4]: qHTS assay to identify small molecule agonists of the retinoic acid receptor (RAR) signaling pathway (AID 1159553). In outline: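 Reporter readout comes from luciferase under RARE control in C3RL4 cells; compound exposure lasts 6 hr at 37 C in 5% CO2, and luminescence is recorded following a 30 min room-temperature incubation with reagent.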
The nature of assay [5]: qHTS assay to identify small molecule antagonists of the estrogen related receptor (ERR) signaling pathway from Tox21 library - cell viability counter screen (AID 1224834). Also: nearly all actives have a fitted effect of over 30% in size. In short, it runs like this:
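After 17.5 h of compound exposure at 37 C, ERR cells are incubated with CellTiter-Fluor for 30 min and fluorescence intensity serves as the viability measure.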

Assay [6] concerns the target Luciferin 4-monooxygenase (Photinus pyralis) (UniProt P08659). The assay can be described thus: qHTS assay to identify small molecule inhibitors of firefly luciferase (AID 1224835). Also: series mostly up to about 120 µM; nearly all actives have a fitted effect of over 25% in size. In outline: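 Inhibition of purified Photinus luciferase is measured by luminescence. Substrate levels (D-luciferin, ATP) sit at their KM values. Each compound is tested in a concentration series.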

The nature of assay [7]: qHTS assay to identify small molecule antagonists of the constitutive androstane receptor (CAR) signaling pathway - cell viability counter screen (AID 1224837). Also: series mostly up to about 92 µM; nearly all actives have a fitted effect of over 45% in size. In short, it runs like this:
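Counter screen run in HepG2-CYP2B6-hCAR cells: 4 hr settle, compound titration (15 concentrations) with 50 nM CITCO, 23 hr at 37 C/5% CO2, CellTiter-Fluor fluorescence.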

For assay [8], the target named is Nuclear receptor subfamily 1 group I member 3 (Homo sapiens) (UniProt Q14994). The experiment in a line: qHTS assay to identify small molecule antagonists of the constitutive androstane receptor (CAR) signaling pathway (AID 1224838).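 Also: HepG2 cells stably expressing hCAR with CYP2B6 luciferase reporter stimulated by CITCO; nearly all actives have a fitted effect of over 40% in size.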 In outline:
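Cell line: HepG2 double-stable for hCAR and CYP2B6-2.2kb reporter. Agonist: CITCO, 50 nM final. Compounds: 15 concentrations, 24 h, 37 C. Detection: ONE-Glo luminescence.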

Assay [9] can be described thus: qHTS assay to identify small molecule antagonists of the estrogen related receptor signaling pathway with the pleiotropic PPARgamma coactivator (PGC) from Tox21 10K library - cell viability counter screen (AID 1224840; active = well fitted cell-killing curve with a large enough effect in the repeat runs, not every such curve was filed as active; also: nearly all actives have a fitted effect of over 40% in size). In outline:
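Following seeding of 2,000 PGC/ERR cells/well and 6 hours' incubation, test compounds were delivered in DMSO. The plates then sat 17.5 hours at 37 C before a fluorogenic live-cell protease reagent (CellTiter-Fluor) was read after 30 min.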

The nature of assay [10]: qHTS assay to identify small molecule antagonists of the estrogen related receptor signaling pathway with the pleiotropic PPARgamma coactivator (PGC) from Tox21 10K library (AID 1224841; call rule not given here; also: actives are mostly falling curves and most rising ones were filed inactive; nearly all actives have a fitted effect of over 50% in size; also: potency is read from the fitted curve at half-maximal effect). In outline:
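qHTS antagonist format: PGC/ERR cells, 2k/well, compound in DMSO by pin transfer after 6 h attachment, 18 h treatment at 37 C, One-Glo luminescence read at 30 min.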

Assay [11] in a line: qHTS assay to identify small molecule agonists of the estrogen related receptor signaling pathway with the pleiotropic PPARgamma coactivator (PGC) from Tox21 10K library (AID 1224842). Also: nearly all actives have a fitted effect of over 15% in size. In outline: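 Luminescence from One-Glo (30 min, room temperature) measured after PGC/ERR cells had 18 h at 37 C with pinned compound (23 nL in DMSO). Cells had been seeded at 2,000 per well and pre-incubated 6 h.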

Assay [12] addresses Thyrotropin receptor (Homo sapiens) (UniProt P16473). The experiment in a line: qHTS assay to identify small molecule agonists of the thyroid stimulating hormone receptor (TSHR) signaling pathway (AID 1224843; calls by dose curve; also: nearly all actives have a fitted effect of over 45% in size). In short, it runs like this:
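HEK293 cells stably bearing the thyrotropin receptor were plated at 800 cells/well and challenged with compound (30 min, RT). Accumulated cAMP was quantified via cAMP-d2 competing for cryptate-tagged antibody.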

Assay [13] can be described thus: qHTS assay to identify small molecule agonists of the constitutive androstane receptor (CAR) signaling pathway - cell viability counter screen (AID 1224836). Also: series mostly up to about 92 µM; nearly all actives have a fitted effect of over 45% in size. In outline:
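Cell viability multiplexed with the CAR agonist screen: CellTiter-Fluor fluorescence after 23 hr at 37 C. HepG2-CYP2B6-hCAR cells got compounds at 15 concentrations with PK11195 at 0.75 uM final.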

Assay [14] concerns the target Nuclear receptor subfamily 1 group I member 3 (Homo sapiens) (UniProt Q14994). The assay can be described thus: qHTS assay to identify small molecule agonists of the constitutive androstane receptor (CAR) signaling pathway (AID 1224839).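 Also: HepG2 cells stably carrying human CAR and a CYP2B6 luciferase reporter; series mostly up to about 92 µM; nearly all actives have a fitted effect of over 15% in size.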 In short, it runs like this: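 Luminescent ONE-Glo read-out after 24 hr, 37 C exposure of double-stable HepG2-CYP2B6-hCAR reporter cells to a 15-point compound series, in the presence of 0.75 uM PK11195 (final).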

Structures are written as SMILES. Records with an inconclusive call do not appear. Values without a mark were called inactive. Active and inactive are the calls of the source. Unless noted, calls follow the shape of the dose curve; as a rule, active = well fitted curve in the direction sought with a large enough effect in the repeat runs; inconclusive = weak or mixed curves; inactive = no such curve, though single readings can be large; an effect the other way counts as inactive or inconclusive.

Chain of Thyrotropin receptor (Homo sapiens) (P16473 whole entry, looked up): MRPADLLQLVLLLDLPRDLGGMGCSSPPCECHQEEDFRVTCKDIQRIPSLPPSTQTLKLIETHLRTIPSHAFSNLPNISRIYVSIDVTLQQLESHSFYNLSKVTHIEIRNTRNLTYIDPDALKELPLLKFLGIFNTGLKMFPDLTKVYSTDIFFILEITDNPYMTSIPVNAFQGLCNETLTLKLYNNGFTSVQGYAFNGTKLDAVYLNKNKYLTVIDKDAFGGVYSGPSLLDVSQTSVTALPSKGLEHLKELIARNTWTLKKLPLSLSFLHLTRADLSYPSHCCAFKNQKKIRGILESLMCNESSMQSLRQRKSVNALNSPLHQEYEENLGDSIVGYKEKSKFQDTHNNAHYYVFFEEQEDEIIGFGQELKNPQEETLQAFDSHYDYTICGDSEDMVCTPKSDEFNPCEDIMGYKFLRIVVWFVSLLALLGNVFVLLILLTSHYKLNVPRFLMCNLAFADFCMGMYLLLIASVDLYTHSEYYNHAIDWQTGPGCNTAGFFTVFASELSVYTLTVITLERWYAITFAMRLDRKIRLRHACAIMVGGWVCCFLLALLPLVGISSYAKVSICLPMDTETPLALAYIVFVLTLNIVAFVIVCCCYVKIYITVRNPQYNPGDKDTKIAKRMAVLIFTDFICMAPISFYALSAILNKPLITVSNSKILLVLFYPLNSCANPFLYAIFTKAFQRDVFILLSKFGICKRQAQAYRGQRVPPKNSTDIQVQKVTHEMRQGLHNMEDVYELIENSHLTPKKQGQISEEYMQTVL
Chain of Nuclear receptor subfamily 1 group I member 3 (Homo sapiens) (Q14994 whole entry, looked up): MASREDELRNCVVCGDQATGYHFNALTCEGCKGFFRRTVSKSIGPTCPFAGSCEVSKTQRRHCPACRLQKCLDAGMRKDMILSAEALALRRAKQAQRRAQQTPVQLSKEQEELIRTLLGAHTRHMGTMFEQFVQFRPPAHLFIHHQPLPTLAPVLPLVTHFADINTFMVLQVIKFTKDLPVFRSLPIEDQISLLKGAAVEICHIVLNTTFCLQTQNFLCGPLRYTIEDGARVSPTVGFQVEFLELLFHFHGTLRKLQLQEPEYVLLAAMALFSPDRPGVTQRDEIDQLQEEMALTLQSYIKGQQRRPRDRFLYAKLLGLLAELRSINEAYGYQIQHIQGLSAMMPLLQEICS
Chain of Luciferin 4-monooxygenase (Photinus pyralis) (P08659 whole entry, looked up): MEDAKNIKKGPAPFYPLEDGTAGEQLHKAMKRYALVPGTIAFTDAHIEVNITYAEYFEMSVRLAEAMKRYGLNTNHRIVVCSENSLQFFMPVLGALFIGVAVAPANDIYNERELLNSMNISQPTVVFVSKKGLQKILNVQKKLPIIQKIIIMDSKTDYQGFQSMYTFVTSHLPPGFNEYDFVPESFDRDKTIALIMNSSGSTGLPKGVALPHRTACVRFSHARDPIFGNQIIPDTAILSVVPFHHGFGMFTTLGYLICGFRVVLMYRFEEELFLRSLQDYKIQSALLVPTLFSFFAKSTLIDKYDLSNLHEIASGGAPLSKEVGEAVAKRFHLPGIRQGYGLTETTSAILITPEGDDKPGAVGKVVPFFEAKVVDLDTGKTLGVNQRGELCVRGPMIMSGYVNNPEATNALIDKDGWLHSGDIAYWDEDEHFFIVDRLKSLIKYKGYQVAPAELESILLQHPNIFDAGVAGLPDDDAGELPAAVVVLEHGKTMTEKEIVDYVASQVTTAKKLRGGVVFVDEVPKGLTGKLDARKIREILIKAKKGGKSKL

As to `OCC1CC2CC1C1CCC(CO)C21` (configuration not stated), the Potency entry in assay [1], in [2], in [3], in [4], in [5] and in assay [6] was “inactive” throughout. Besides, the Potency result in [7], in [8], in assay [9], in assay [10], in assay [11] and in assay [12] was “inactive” in each case.

For `CCCCCCCCCCCCCCC1CO1` (configuration not stated), the Potency entry in assay [1], in assay [2], in assay [3], in assay [4], in [5] and in [6] was “inactive” throughout. Further, the Potency result in assay [7], in [9] and in assay [12] was “inactive” each time.

For the compound `CC(=O)/C=C/C1C(C)=CCCC1(C)C` (configuration not stated), the Potency result in assay [1], in assay [2], in assay [3], in assay [4], in [5] and in assay [6] was “inactive” each time. In addition, the Potency entry in assay [13], in assay [7] and in [9] was “inactive” throughout.

With `CCN1CCC[C@H]1CNC(=O)c1c(OC)ccc(Br)c1OC`, the Potency entry in assay [1], in assay [2], in assay [3], in assay [4], in assay [5] and in [6] was “inactive” in each case. The Potency entry in assay [13], in [7], in assay [9] and in assay [12] was “inactive” throughout.

In the case of `CCCCCCCCCCCCCCCC(=O)OC/C=C(C)/C=C/C=C(C)/C=C/C1=C(C)CCCC1(C)C`, the Potency result in assay [1], in assay [2], in assay [3], in assay [4], in assay [5] and in [6] was “inactive” throughout. The Potency result in assay [7], in assay [8], in [14] and in assay [9] was “inactive” throughout.

For `Cc1ccc(C)o1`, the Potency entry in assay [1], in assay [2], in [3], in assay [4], in assay [5] and in [6] was “inactive” each time. Further, the Potency entry in assay [13], in assay [7], in [14], in assay [9], in assay [10] and in assay [11] was “inactive” throughout.

Turning to `COc1ccc(C(C)=O)cc1`, the Potency result in [1], in assay [2], in [3], in assay [4], in [5] and in [6] was “inactive” in each case. Besides, the Potency result in assay [7] and in [9] was “inactive” each time.

Turning to `Nc1nc(N)c2nc(CNc3ccc(C(=O)N[C@@H](CCC(=O)O)C(=O)O)cc3)cnc2n1`, the Potency entry in assay [1], in assay [2], in [3], in assay [4], in [5] and in [6] was “inactive” each time. Moreover, the Potency result in assay [13], in [14], in [9] and in assay [11] was “inactive” in each case. Further, the Potency in [10] was 0.114 µM (active).

Turning to `OCCC1CCCCN1` (configuration not stated), the Potency result in assay [1], in assay [2], in assay [3], in assay [4], in assay [5] and in assay [6] was “inactive” throughout. Further, the Potency entry in [13], in [7], in assay [9] and in assay [12] was “inactive” throughout.

On to `NCCCN(CCO)CCO`, for which the Potency result in assay [1], in assay [2], in [3], in [4], in [5] and in assay [6] was “inactive” in each case. For the same compound, the Potency result in assay [7], in [9] and in assay [12] was “inactive” in each case.

Turning to `CCCCCCCCN(C)C`, the Potency result in [1], in assay [2], in assay [3], in assay [4], in assay [5] and in assay [6] was “inactive” each time. For the same compound, the Potency entry in assay [13], in [7], in assay [9], in assay [10], in [11] and in assay [12] was “inactive” each time.

`Cc1ccccn1`: the Potency result in assay [1], in [2], in assay [3], in assay [4], in assay [5] and in [13] was “inactive” throughout. Moreover, the Potency entry in assay [7], in [14], in assay [9], in assay [10] and in [11] was “inactive” each time.

In the case of `CCOc1ccc(NC(=O)CC(C)=O)cc1`, the Potency result in assay [1], in assay [2], in assay [3], in assay [4], in [5] and in assay [13] was “inactive” in each case. Moreover, the Potency entry in assay [7], in [8], in [9], in assay [10] and in [11] was “inactive” throughout.

As to `CC(=O)Nc1ccc(/C=N/NC(N)=S)cc1`, the Potency result in assay [1], in assay [2], in [3], in [4], in assay [5] and in assay [6] was “inactive” in each case. The Potency entry in assay [7], in assay [9] and in assay [12] was “inactive” each time.

For the compound `CCOc1nc2cccc(C(=O)O)c2n1Cc1ccc(-c2ccccc2-c2nn[nH]n2)cc1`, the Potency result in [1], in assay [2], in [3], in assay [4], in assay [5] and in assay [13] was “inactive” throughout. Moreover, the Potency entry in [7], in [8], in assay [14], in [9], in assay [10] and in assay [12] was “inactive” in each case.

As to `FC(F)(F)C(F)(F)C(F)(F)C(F)(F)C(F)(F)C(F)(F)CCI`, the Potency entry in assay [1], in assay [2], in assay [3], in assay [4], in assay [5] and in assay [13] was “inactive” throughout. In addition, the Potency result in [7], in assay [8] and in [9] was “inactive” throughout.

As for `Nc1cnn([C@@H]2O[C@H](CO)[C@@H](O)[C@H]2O)c(=O)n1`, the Potency result in assay [1], in assay [2], in [3], in [4], in assay [6] and in assay [13] was “inactive” throughout. Also, the Potency result in assay [7], in [8], in [14] and in assay [12] was “inactive” each time.

As to `O=C(O)c1cn(C2CC2)c2cc(Cl)c(F)cc2c1=O`, the Potency result in [1], in assay [2], in assay [3], in assay [4], in assay [5] and in assay [13] was “inactive” each time. The Potency entry in assay [7], in [14], in assay [9] and in assay [12] was “inactive” throughout.

Regarding `O=C(O)[C@@H]1[C@H]2C[C@H]3c4[nH]c5ccccc5c4CCN3C[C@@H]2CC[C@@H]1O`, the Potency entry in [1], in assay [2], in assay [4], in [5], in assay [6] and in assay [13] was “inactive” each time. In addition, the Potency result in [7], in [8], in [14], in [9], in [10] and in [11] was “inactive” in each case. Further, the Potency result in assay [12] was “inactive”.

In the case of `CC(=O)N(O)CCCCCNC(=O)CCC(=O)N(O)CCCCCNC(=O)CCC(=O)N(O)CCCCCN`, the Potency entry in assay [1], in [2], in [3], in assay [4], in assay [6] and in [13] was “inactive” throughout. Also, the Potency result in [7], in assay [9], in [11] and in assay [12] was “inactive” each time.

Consider `O=C1[C@H](CC[C@H](O)c2ccc(F)cc2)[C@@H](c2ccc(O)cc2)N1c1ccc(F)cc1`, for which the Potency entry in assay [1], in assay [2], in assay [3], in assay [4], in assay [6] and in [13] was “inactive” throughout. Moreover, the Potency entry in [8], in assay [9] and in assay [11] was “inactive” each time. For the same compound, in assay [10], the Potency is 26.6 µM (active).

On to `CC(=O)c1ccc2c(c1)[C@H](NC(=O)c1ccc(F)cc1)[C@@H](O)C(C)(C)O2`, for which the Potency result in [1], in assay [2], in assay [3], in assay [4], in assay [6] and in assay [13] was “inactive” in each case. For the same compound, the Potency entry in [8], in [14] and in assay [9] was “inactive” throughout.

Take `C=C(C)C(=O)OC(C)C`: the Potency entry in assay [1], in [2], in assay [3], in [5], in [6] and in assay [13] was “inactive” each time. For the same compound, the Potency entry in [7], in [8], in [14], in assay [9] and in assay [12] was “inactive” in each case.

The values above are taken from PubChem BioAssay (Tox21).
